Rows were chosen to be rich in hits. Some 0.83% of all compounds tested hit in one or more screens of this group.
LRH-1 inv ag: LRH-1 (NR5A2) inverse agonists, primary screen, cell-based, luminescence, HEK293T, StAR-luciferase reporter. LRH-1 transfected, 24 h. inhibition, % at 3.6 µM. 360,000 tested, 0.13% active. AID 602396, 2012;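 active = inhibition above the mean inhibition of all tested compounds plus 3 SD, cut at about 73% in these data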;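 also: 0% = DMSO wells and 100% = reporter-only cells lacking LRH-1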
NCOA1 inh: SRC1 coactivator transcriptional activity inhibitors, primary screen, cell-based, luminescence | Nuclear receptor coactivator 1 (Homo sapiens), Q15788 | HEK293 GAL4-SRC1 luciferase reporter | inhibition, % at 3.6 µM | 360,000 tested, 0.12% active | AID 588354, 2011;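 active = inhibition above the campaign mean plus 3 SD, with each screening campaign given its own cutoff, cut at about 60% in these data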;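 also: 0% = DMSO treated cells and 100% = gossypol at 36 µM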
SRC3 inh: SRC3 coactivator transcriptional activity inhibitors, primary screen, cell-based, luminescence; inhibition, % at 3.6 µM; 360,000 tested, 0.17% active; HEK293 GAL4-SRC3 luciferase reporter;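 active = inhibition above a per-campaign cutoff, the mean of all compounds plus 3 SD, cut at about 60% in these data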;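 also: 0% = DMSO-treated cells and 100% = gossypol-treated cells at 36 µM; higher means less SRC3-driven luciferase light from the GAL4 reporter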
SRC2 inh: inhibition of GAL4-SRC2 driven luciferase reporter, primary screen, SRC2 inhibitor project, cell-based, luminescence | inhibition, % at 9 µM | HEK293 GAL4-SRC2 luciferase reporter | 370,000 tested, 0.17% active | AID 651957, 2012 | Nuclear receptor coactivator 2 (Homo sapiens), Q15596;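 active = inhibition above the mean inhibition of all tested compounds plus 3 SD, set per campaign, cut at about 52% in these data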;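 also: 0% = DMSO treated cells and 100% = cells given Gossypol at 36 µM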
Gli-Sufu antag: Gli-Sufu pathway antagonists, primary screen, luciferase luminescence, Sufu-KO-LIGHT cells, uHTS. Sufu-KO-LIGHT fibroblasts, Gli luciferase reporter luminescence. 340,000 tested, 0.74% active. AID 588413, 2011. inhibition, % at 5 µM;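 active = inhibition above about 55%, limit read from the data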;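 also: 0% = DMSO-treated cells and 100% = wells with medium but no cells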
* marks the source's active call; other numbers are inactive results; / = not tested or not shown.

SMILES | LRH-1 inv ag | NCOA1 inh | SRC3 inh | SRC2 inh | Gli-Sufu antag
COC(=O)c1ccc2c(c1)C(C)(C)C(/C=C/c1ccccc1O)=[N+]2C | 18 | 19 | 59 | 19 | 65*
O=C(OCc1cn(Cc2ccccc2)nn1)N1CCCC1 | / | / | / | -9 | /
S=C(NCc1ccc(Cl)cc1)OC1CCC12CCC(c1ccccc1)CC2 (stereo not drawn) | / | / | / | 16 | /
COC(=O)CCn1nnc(-c2ccc(C(C)C)cc2)n1 | 49 | 51 | 44 | 86* | 57*
COc1ccc(NC(=O)/C(Cl)=C(/Cl)S(=O)Cc2ccc(Cl)cc2)cn1 (stereo not drawn) | 51 | -84 | 13 | 64* | 46
CCCCCCCC[n+]1cccc2c3ccccc3ccc21 | 88* | 38 | 81* | 15 | 90*
Cn1c(Cc2csc(N)n2)nnc1SCC(=O)NC1CCCCC1 | -15 | -1 | 9 | -4 | 2
CCOC(=O)[C@@]12CN(C(=O)OC(C)(C)C)CC=C1N(Cc1ccc(OC)cc1)C(=O)[C@H]2CC(=O)N1CCCCC1 | / | / | / | 10 | /
COc1cccc2c1C(=O)c1c(O)c3c(c(O)c1C2=O)C[C@@](O)(C(=O)CO)C[C@@H]3OC1CC(N)C(O)C(C)O1 (stereo partly drawn) | 78* | 47 | -14 | -274 | 91*
CCN1/C(=C\c2ccc3cc(C)ccc3[n+]2CC)Sc2cc(C)c(C)cc21 | 64 | 20 | 36 | -28 | 88*
COC(=O)C1=C[C@@H]([C@@H](C)[C@H](OC)c2ccccc2Br)[C@@H]2OCCC[C@H]12 | / | / | / | -12 | /
CCOC(=O)[C@@]12CCCC3=C1N(CCC3)C(=O)[C@H]2CC(=O)NCc1ccc(C)o1 | / | / | / | -9 | /
O=C(CSc1nnc(-c2cccnc2)n1-c1ccccc1)c1ccccc1Cl | / | / | / | -51 | /
COC(=O)c1cc(O)cc(OC)c1Oc1cc(C)cc(O)c1C(=O)O | 59 | 58 | 68* | -18 | -8
CCn1c2ccccc2c2cc(NC(=O)COc3ccc(OC)cc3)ccc21 | 3 | 11 | 2 | -2 | 11
N=c1c(-c2nc3ccccc3[nH]2)cc(C(=O)c2cccs2)nn1-c1ccccc1 | -6 | -2 | 1 | / | 8
O=C(CCCc1nc2ccccc2s1)Nc1nccs1 | -5 | 0 | -21 | -43 | 1
COC(=O)C1CN(Cc2ccc(C)cc2)CCS(=O)(=O)N1Cc1cn(Cc2ccc(OC)cc2)nn1 (stereo not drawn) | / | / | / | 12 | /
COc1ccc(OC)c(Nc2c3ccccc3nc3ccccc23)c1 | 13 | 6 | -7 | 5 | 30
CCOc1cccc(/C=N/NC(=S)Nc2ccccc2[N+](=O)[O-])c1O | 79* | 84* | 80* | 60* | 54
CN(C)c1ccc(C=c2c3cc([N+](=O)[O-])ccc3n3c2cc(-c2ccccc2)[n+]3C)cc1 | 61 | 12 | 53 | -4 | 81*
Cc1c(CCC(=O)N2CCC(C(=O)O)(c3ccccc3)CC2)c(=O)oc2cc3oc4c(c3cc12)CCCC4 | 3 | 1 | -21 | 58* | 9
O=S1(=O)c2ccc(N3CCN(Cc4ccccc4F)CC3)cc2Oc2ccccc2CN1Cc1cn(Cc2ccccc2C(F)(F)F)nn1 | / | / | / | 0 | /
O=C(O)CCC(=O)Nc1cccc(-c2csc(-c3ccccc3)n2)c1 | 18 | 0 | 29 | 52* | 0
CCN1CSC(=S)N(Cc2ccccc2)C1 | 12 | -12 | -14 | -28 | 63*
CCCCCOC(=O)c1[nH]c2c(c1C)C(=O)CC(c1ccco1)C2 (stereo not drawn) | 15 | -5 | 28 | / | 69*
Cc1ccc(N/C(N)=N/c2nc(C)cc(N3CCCCC3)n2)c(C)c1 | 20 | 9 | 25 | 11 | 85*
O=C(Nc1nc2ccccc2[nH]1)c1ccccc1F | 44 | 50 | 64* | 65* | -15
Cc1ccc2nc(NC(=O)CSCC(=O)OCC(=O)c3ccccc3)sc2c1 | 53 | 30 | 55 | 73* | 43
COCCCN=C1NN=C(c2cc(C)n(-c3ccccc3F)c2C)CS1 | -113 | -42 | -31 | -53 | 38

From PubChem BioAssay
